PfHsp90 set2: reduces growth (ATP signal) of yeast expressing P. falciparum Hsp90. AID 504621. inhibition, % at 9.4 µM. S. cerevisiae expressing PfHsp90, BacTiter-Glo ATP, 48 h; yeast lacking PDR1 and PDR3 efflux regulators. actives 0.32% (n = 310,000);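 active means every replicate shows inhibition above about 80%, whatever the replicate mean, limit read from the data; inconclusive means mean inhibition reaches the set limit but some replicate falls short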;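 further: 0% = DMSO neutral controls and 100% = 20 µM radicicol positive controls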
NSD2 inh: inhibitors of human histone methyltransferase NSD2; NSD2 peptide methylation, AlphaScreen, 120 min; O96028; actives 0.54% (n = 310,000); inhibition, % at 12.5 µM; in the data active means inhibition above about 50%
Glyco luc inh: blocks N-linked glycosylation in D54 reporter cells; AID 588692; reporter increase, % at 12.5 µM; D54 ERlucT glycosylation luciferase reporter, 24 h; percent of 100 nM tunicamycin response; actives 0.23% (n = 360,000);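 active means mean luciferase reporter signal, scaled so untreated is 0 and the glycosylation-blocking control 100, at or above a set limit in every replicate; inconclusive means mean reaches the limit but not every replicate does; inactive means mean below the limit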;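 further: luciferase carries N-glycosylation sites so blocking glycosylation raises the light; 0% = median of neutral control wells and 100% = median of 100 nM tunicamycin wells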
Wnt act: Wnt/beta-catenin pathway activation; activation, % at 9.35 µM; Wnt/beta-catenin reporter cell assay, activator, plate reader; AID 743398; actives 1.2% (n = 300,000); in the data active means activation above about 30%, passing the limit was not always enough; inconclusive means no clear call, values can overlap the other calls;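 further: 0% = neutral control wells and 100% = positive control wells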
MITF TRPM1 inh: MITF TRPM1 promoter inhibition in SK-MEL-5 cells; SK-MEL-5 TRPM1 promoter luciferase, 24 h; inhibition, % at 12.5 µM; actives 0.83% (n = 330,000); AID 488899;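 active means mean inhibition across replicates of 60% or more, whatever share of single replicates reaches that level; inconclusive means some that reach 60%, reason not given; inactive means mean inhibition across replicates below 60%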
MITF TRPM1 HTS: activators of MITF-driven TRPM1 promoter activity in SK-MEL-5 cells. activation, % at 12.5 µM. actives 0.75% (n = 300,000). SK-MEL-5 TRPM1-promoter luciferase, 24 h; % of positive control, neutral wells = 0;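 active means mean activation of at least 80% with every replicate also reaching 80%; inconclusive means mean reaches 80% but some replicate falls short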;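 further: 0% = neutral control wells and 100% = parthenolide positive control wells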
Alpha artifact: counter-screen for NSD2 inhibitors: AlphaScreen artifacts. shares compounds with NSD2 inh. AID 1053174. AlphaScreen artifact counterscreen, preloaded methylated H4 peptide. actives 9.4% (n = 1,500). AC35, µM (doses to about 10 µM), for inactives: top-dose activity change, negative = signal loss; call rule not given here
Numbers without * were called inactive; ? = inconclusive; · = no result shown; ! = not active in a repeat. Compounds with a hit are over-represented: about 2.9% of the library has one in this group of screens.

SMILES	PfHsp90 set2	NSD2 inh	Glyco luc inh	Wnt act	MITF TRPM1 inh	MITF TRPM1 HTS	others
CCOC(=O)c1c(-n2c(C)cc(/C=C3/C(=O)NC(=O)N(CC)C3=O)c2C)sc2c1CCCC2	-11.3	5.1	-0.3	-6.0	-1.8	4.9
CC1([N+](=O)[O-])COP(=O)(Nc2cccc(Cl)c2)OC1 (stereo not given)	4.2	-2.2	-1.0	5.0	-0.5	-5.8
CC[n+]1c(-c2ccccc2)c2cc(N)ccc2c2ccc(N)cc21	-21.4	177.6*	-14.0	-3.9	·	-64.2
CC[n+]1c(/C=C/C=C/c2ccc(N(C)C)cc2)sc2ccccc21	24.0	80.6*	28.3*	-16.6	71.0*	·	Alpha artifact=3.69µM*
CN(C)c1ccc(/C=C/C=C/c2sc3ccccc3[n+]2C)cc1	18.7	57.2*	20.7	-7.7	63.0*	·	Alpha artifact=10.4µM*
Cc1ccc(N(C)C(=O)Oc2ccc(C(=O)c3ccc(Cl)cc3)cc2)cc1	8.6	5.8	-2.4	·	0.6	-0.9
O=C(NCCN1CCC2(CC1)C(=O)NCN2c1ccccc1)c1ccccc1C(F)(F)F	·	·	·	6.5	·	·
C[C@H]1CCCC(=O)CCC/C=C/c2cc(O)cc(O)c2C(=O)O1	-30.3	·	-7.0	-2.4	7.3	-6.1
O=C(NC1CCCCC1)N1Cc2ccc(Br)cc2-n2nncc2C1	·	·	·	-1.1	·	·
O=[N+]([O-])/C=C/c1c(Cl)cccc1Cl	144.8*	·	-19.4	-0.5	110.8*	-110.3
CCOc1ccccc1-n1c(O)c(C=Nc2ccc(N(CC)CC)cc2)c(=O)[nH]c1=O	10.0	-2.9	29.1*	·	23.4	-22.6
Cn1c(=O)[nH]c2nncnc2c1=O	-8.6	53.7*	-7.9	0.7	5.6	-5.7	Alpha artifact=-3.3%
O=[N+]([O-])c1ccc(N2CCCC2)c2ccncc12	5.6	70.5*	15.0	-0.9	3.9	-2.5	Alpha artifact=-3.6%
Nc1cc(Cl)c2nonc2c1[N+](=O)[O-]	8.7	9.4	3.4	-18.4	93.1*	-92.1
CC1=CC2/C=C(\C)CCC(O)C(O)/C=C/C(=O)C23C(=O)NC(CC(C)C)C3C1C (stereo not given)	-38.6	·	-20.8	·	97.2*	-96.8
CC(=O)C1CCC2C3CCC4CC(O)CCC4(C)C3C(O)CC12C (stereo not given)	·	3.3	0.7	-4.3	-1.6	4.6
COC(=O)C(Cc1ccc(N(CCCl)CCCl)cc1)N=Cc1ccccc1O (stereo not given)	1.0	·	-1.9	-8.1	62.2*	·
CCc1cc(OC)c(CCN)cc1OC	·	·	·	-0.7	·	·
O=c1[nH]c2cc(Cl)ccc2n1C1CCN(Cc2ccc(-c3nc4ccc(F)cc4nc3-c3ccccc3)cc2)CC1	·	·	·	-14.9	·	·
S=C=Nc1cccc(C2(N3CCCCC3)CCCCC2)c1	18.4	·	-2.5	0.2	75.0*	-74.2
Oc1ccc(-[n+]2c(-c3ccccc3)cc(-c3ccccc3)cc2-c2ccccc2)cc1	-11.7	·	7.1	-21.9	83.6*	?
Cc1cc(/C=C2\C(=O)NC(=O)N(c3cccc(F)c3)C2=O)c(C)n1-c1cc(C(=O)O)cc(C(=O)O)c1	-0.7	81.1*	2.1	-11.1	0.2	-0.5	Alpha artifact=-9.4%
COc1cc(CN2CC=C(c3ccc(F)cc3)CC2)cc(OC)c1	-8.5	·	-0.4	2.6	-6.3	6.4
OC1CN2CCCC(O)C2C1O (stereo not given)	·	·	·	-1.6	·	·
O=c1c2ccccc2nc(-c2ccc(-c3ccccc3)cc2)n1-c1ccncc1	107.0*	-2.2	0.1	-2.1	-15.0	13.8
SMILES	PfHsp90 set2	NSD2 inh	Glyco luc inh	Wnt act	MITF TRPM1 inh	MITF TRPM1 HTS	others
CN(C)c1ccc(/C=C/c2cc[n+](C)c3ccccc23)cc1	51.6	62.0*	39.5*!	-6.2	82.0*	-81.7
O=C1COc2ccc(C(=O)COC(=O)Cc3ccccc3)cc2N1	-1.8	0.0	0.0	0.0	-17.5	16.5
Cc1cc(C(=O)Nc2ccc3c(c2)OCCO3)nn1C(C)(C)C	-10.8	-1.0	0.1	55.7*	-70.8	·
N/C(=N\[N+](=O)[O-])N/N=C/c1ccc(O)cc1	5.7	2.0	2.8	0.8	4.2	-5.2
CN(C)c1ccc(CN2CC=C(c3ccc(F)cc3)CC2)cc1	2.5	51.2*	6.9	·	8.9	-8.1
CCN(CC)c1ccc(N=Cc2c(O)n(-c3ccccc3C)c(=O)[nH]c2=O)cc1	-14.1	0.9	7.0	-5.8	7.9	-11.0
CCC(=NCCCn1ccnc1)c1c(O)n(Cc2ccccc2)c(=O)[nH]c1=O	0.9	0.8	-3.2	·	9.1	·
Cc1[nH]nc2ccc(-c3cncc(OC[C@@H](N)Cc4c[nH]c5ccccc45)c3)cc12	-6.8	·	-18.1	·	90.7*	-89.0
CCCNC(=O)c1c(N)n(CC2CCCO2)c2nc3ccccc3nc12 (stereo not given)	·	·	7.6	-0.3	-14.3	·
COc1ccc(-[n+]2c(-c3ccccc3)cc(-c3ccccc3)cc2-c2ccccc2)cc1	·	·	·	-20.1	·	·
COc1ccc(-c2cc(=NCCC(=O)O)c3cc(C)ccc3o2)cc1	17.5	-2.6	-2.9	13.5	-109.8	112.5*
CCCCCSc1cc(OC)c(CCNC)cc1OC	31.1	61.0*	1.2	-1.2	4.6	-3.4	Alpha artifact=-17.2%
CC(C)C(CN1CCC(C)(c2cccc(O)c2)[C@@H](C)C1)NC(=O)C1Cc2ccc(O)cc2CN1 (stereo not given in full)	·	·	·	-2.7	·	·
COc1ccc(N2C(=O)NC(=O)/C(=C/c3ccc([N+](=O)[O-])s3)C2=O)cc1	·	31.6	2.4	0.8	·	·
